MARV entry inh: blocks Marburg virus binding to or entry into cells; Potency, µM (top dose mostly 37.8 µM), for inactives: at the top dose activity change, negative = inhibition, usual class: inhibitors; 300,000 compounds, 1.8% hits; Marburg virus pseudotyped entry inhibition, cell reporter; calls by dose curve; tested in HEK293 cells
HCV inhibitor: blocks hepatitis C virus | Huh7.5.1 HCVcc-Cre infection, luciferase reporter, 44 h | Potency, µM (titrated, usually from 41.8 µM), inactives show at the top dose activity change, negative = inhibition, usual class: inhibitors | 340,000 compounds, 3.4% hits | AID 651820
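Compounds are dispensed onto cells plated 4 h earlier at 1,000 per well, with HCVcc-Cre virus (about 0.5 moi) added next. Following 44 h of culture, luminescent signal is measured for 15 sec after 15 min with substrate at room temperature.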
LASV entry inh: inhibitors of Lassa virus binding or cell entry; Lassa virus pseudotype entry inhibition, cell reporter; Potency, µM (doses to about 37.9 µM), for the others: at the top dose activity change, negative = inhibition, most hits filed as inhibitors; 300,000 compounds, 1.2% hits; AID 540256; calls by dose curve; tested in HEK293 cells; further: nearly all actives have a fitted effect of over 50% in size
Sm TGR inh: inhibitors of Schistosoma mansoni thioredoxin glutathione reductase; 360,000 compounds, 3% hits; Potency, µM (series often up to 114 µM), without a hit: at the highest dose activity change, negative = inhibition, most hits filed as inhibitors; Q962Y6; purified TGR, DTNB reduction, TNB absorbance 405 nm; further: nearly all actives have a fitted effect of over 60% in size
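TGR 20 nM + NADPH 100 uM (dispensed conc.), cpd preinc 15 min RT; start with NADPH (500 uM addition) then DTNB (15 mM addition). Kinetic TNB absorbance, 405 nm filter. Four-parameter Hill fit across titration.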
RE007 growth inh: less growth of the S. pombe RE007 Vpr strain; 360,000 compounds, 0.21% hits; AID 651644; S. pombe RE007 Vpr strain, BacTiter-Glo ATP luminescence, 24 h; Potency, µM (series often up to 92.2 µM), for inactives: top-dose activity change, negative = less growth, hits mostly inhibitors; active means well fitted falling curve with a large enough effect; inconclusive means small, poorly fitted or top-dose-only effect; inactive means no such curve, though single readings can be large or run the other way; further: nearly all actives have a fitted effect of over 50% in size
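Fission yeast strain RE007, carrying one chromosomally integrated HIV-1 vpr copy, was seeded at OD 0.01 in PMG+AL medium with 23 nL pinned compound. After 24 h at 30 °C and 99% humidity, viability was read by BacTiter-Glo luminescence.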
FMDV antiviral: foot and mouth disease virus antiviral activity; FMDV antiviral cell-based qHTS; Potency, µM (titrated, usually from 57.9 µM), without a hit: at the top dose activity change, negative = inhibition, usual class: inhibitors; 410,000 compounds, 1.2% hits; AID 1159524; calls by dose curve; tested in HEK293T cells; further: read-out not given here; nearly all actives have a fitted effect of over 45% in size
Active calls of the source: *; i = inactive; ? = inconclusive; . = no result shown; [ ] = remark or other dose. Most compounds without a hit are left out; they make up all but 7.2% or so of the library. Unless noted, the call rests on the fitted dose curve; in most records, active means well fitted curve in the direction sought with a large enough effect; inconclusive means small, poorly fitted or top-dose-only effect, or another doubt; inactive means no such curve, though single readings can be large; an effect the other way counts as inactive or inconclusive. On the % scale 0 is the no-effect control and ±100 the full control effect; potency means the concentration at half of the fitted maximal effect.

SMILES | MARV entry inh | HCV inhibitor | LASV entry inh | Sm TGR inh | RE007 growth inh | FMDV antiviral
O=C(O)C(=O)Cc1c[nH]c2ccccc12 | -0.7% | 0.2%[8.37 µM] | -0.8% | 44.7µM* | 8.4% | -3.1%
COc1ccc(NS(=O)(=O)c2cc(NC(=O)c3cc(F)c(F)cc3Cl)ccc2N2CCOCC2)cc1 | . | ? | . | . | 0.5% | 72.4%
CCOC(=O)COn1c(=O)c(-c2ccc(F)cc2)[n+]([O-])c2ccccc21 | . | 9.9% | . | 89.1µM* | -7.2% | -7.4%
N=c1oc2c3c4c(cc2cc1C(=O)Nc1ccccc1)CCCN4CCC3 | -1.5% | 7.94µM* | ? | -0.4%[11.4 µM] | 4.7% | 31.9%
Cc1ccc(NC(=O)c2cccc(S(=O)(=O)N3CCN(C)CC3)c2)cc1F | ? | 12.6µM* | -0.7%[46.1 µM] | -14.8% | 2.1% | 15.8%
Fc1cccc(/C=C2\CCCC3=C2NC(=S)NC3c2cccc(F)c2)c1 (centres undefined) | . | 8.91µM* | . | 20µM* | -13.8% | -27.6%
COc1ccc(NC(=O)Nc2ccc(Cc3ccncc3)cc2)cc1OC | -1.2%[46.1 µM] | ? | -6.8% | 9.2% | -8.0% | 22.4µM*
COc1cccc(C2C(C(=O)Nc3ccccc3OC)=C(C)Nc3nc4ccccc4n32)c1 (centres undefined) | -0.1%[46.1 µM] | . | -13.8%[46.1 µM] | 6.9% | . | ?
COCCNC(=O)C1CCCN(C(=O)/C=C/c2ccccc2)CC1 (centres undefined) | . | . | . | . | 3.9%[18.4 µM] | -12.4%
Cc1cc(-n2c(C)cc(C(=O)CSc3ncnc4ccccc34)c2C)no1 | 9.2µM* | 2.82µM* | ? | 0.1% | -20.2% | 12.6µM*
CC(C)Cc1nn2cc(-c3cccc(Br)c3)nc2s1 | ? | . | ? | 2.3% | . | -11.2%
COCC=CC1=CC2=CC(=O)C(C)(OC(=O)c3cnc4ccccc4n3)C(=O)C2=CN1CCc1c[nH]c2ccccc12 (centres undefined) | 22.3%[14.2 µM] | . | . | . | . | .
COc1cc(OC)c(CN2CCc3c([nH]c4ccccc34)C2)cc1Br | ? | -17.8% | ? | 35.5µM* | -17.1% | -14.9%
COc1cc(-n2nnnc2SCC(=O)N2CCN(c3ccc(F)cc3)CC2)c(OC)cc1Cl | ? | 11.2µM* | ? | 3.6% | -4.0% | ?
O=C(NCCc1ccc(F)cc1)c1cccc(NC(=O)c2ccccc2)c1 | . | 22.4µM* | . | 0.2% | -9.7% | -2.2%
COc1ccc(C(=O)NCc2cc(C)nc3ccccc23)cc1 | ? | 15.8µM* | ? | . | -6.0% | ?
Cn1c(=O)c2c(nc(Br)n2CC(=O)c2cccs2)n(C)c1=O | 16.0% | -11.3% | 2.8% | -17.7% | 42.0% | ?
COc1ccc(C(=O)n2nnc3ccccc32)cc1OC | ? | 14.2% | -8.6% | 6.31µM* | -6.7% | -23.1%
COc1ccc(-n2cc(C(=O)Oc3cc(C)cc(C)c3)c3ccccc3c2=O)cc1 | . | . | -2.2%[46.1 µM] | 9.7% | . | -21.8%
Cn1cccc1C(=O)N1CCC[C@@]2(CCN(c3ccccn3)C2)C1 | . | . | . | . | . | -15.8%
CN(C)S(=O)(=O)c1ccc(C(=O)Oc2cc(=O)[nH]c3ccccc23)cc1 | 23.5% | 8.4% | -3.3% | 20µM* | -2.4% | -3.1%
c1ccc(-c2nc3nc4ccccc4nc3n2CC2CCCO2)cc1 (centres undefined) | -22.0%[46.1 µM] | -17.8% | -15.9%[46.1 µM] | -34.9% | 0.0% | 4.4%
CC(=O)c1c(C)oc2ccc(N(C(C)=O)S(=O)(=O)c3ccc(Br)cc3)cc12 | ? | ? | -13.2% | . | -12.2% | ?
Cc1nc2sccn2c1-c1csc(NCc2ccccc2)n1 | ? | 11.2µM* | -28.9% | -6.8% | 1.5% | .
CCCOC(=O)c1cccc(Nc2nc(CCC)cc(=O)[nH]2)c1 | ? | . | -22.1%[46.1 µM] | 1.2% | . | ?
SMILES | MARV entry inh | HCV inhibitor | LASV entry inh | Sm TGR inh | RE007 growth inh | FMDV antiviral
N[C@](CC1c2ccccc2Oc2ccccc21)(C(=O)O)[C@H]1C[C@@H]1C(=O)O | . | . | . | . | . | -12.7%
CC(C)c1cc(CN2CCN(CCC#N)CC2)cc(C(C)C)c1O | 2.5% | 16.6% | ? | 22.4µM* | -1.5% | -2.7%
OC1CCCN(Cc2cn(Cc3ccccc3)nc2-c2cc3ccccc3o2)C1 (centres undefined) | 25.9µM* | ? | -1.1% | 0.6%[57.1 µM] | -17.3% | -5.6%
Cc1c(C)n(C)c2ccc(C(=O)NCCc3ccco3)cc12 | . | ? | . | 35.5µM* | -18.5% | 46.6%
Cc1ccccc1-n1c(O)c(/C=C2/C(c3ccccc3)=Nc3ccccc32)c(=O)[nH]c1=O | ? | ? | ? | -11.0% | ? | 22.4µM*
CC(Nc1nc(N2CCCCC2)nc2ccccc12)c1ccccc1 (centres undefined) | ? | ? | ? | -11.1% | -11.4%[3.69 µM] | ?
COC(=O)[C@H](Cc1ccccc1)NC(=O)N1Cc2ccccc2C[C@H]1C(=O)OC | . | ? | . | -1.7% | -3.5% | -1.0%
Cc1ccc(-n2c(C)cc(/C=c3/sc4nc5ccccc5n4c3=O)c2C)cc1 | 0.282µM* | -1.6% | ? | -29.5% | -6.5% | 1µM*
COC(=O)N/N=C/c1cccc([N+](=O)[O-])c1 | 16.0%[46.1 µM] | -0.4% | 22.3%[46.1 µM] | 18.8% | 10.1% | 1.4%
COc1cc(C)c(NC(=O)CN(C)C)cc1Nc1nc(Nc2cccc(F)c2C(N)=O)c2cc[nH]c2n1 | . | . | 2.5µM* | . | . | .
CCOC(=O)c1c(C)[nH]c(CCC(=O)Nc2ccc(N(CC)CC)cc2C)c1C | . | . | ? | -13.6% | . | -18.7%
CCCCN(CCCC)CC(O)CN(c1cc([N+](=O)[O-])ccc1OC)S(=O)(=O)c1ccccc1 (centres undefined) | ? | ? | ? | -13.1% | 3.9% | 1.7%
CC(=Nc1ccc(O)cc1)c1sc2ccccc2c1O | 11.7%[46.1 µM] | 12.6µM* | 4.7% | -3.1% | 21.6% | 38.4%
Cc1ccccc1OCC(=O)NN1C(=O)C2C3C=CC(O3)C2C1=O (centres undefined) | -5.0%[46.1 µM] | 9.8% | 10.7%[46.1 µM] | 20µM* | -1.4% | -12.4%
Cc1ccc(S(=O)(=O)c2cnc(SCC(=O)Nc3ccccc3C(F)(F)F)[nH]c2=O)cc1C | 0.2%[46.1 µM] | . | . | 4.5% | . | -9.9%
Cc1csc(NC(=O)Cc2coc3cc(C)c(C(C)C)cc23)n1 | 3.98µM* | 10µM* | 2.82µM* | 24.0% | ? | ?
O=C1Nc2ccccc2/C1=C/C(=O)c1cccs1 | ? | ? | -14.6% | -33.4% | ? | 22.4µM*
COc1ccc(-c2csc3ncnc(N4CCN(c5ccccc5)CC4)c23)cc1 | ? | ? | ? | -36.2% | 2.5% | 17.8µM*
Cc1cccc(C)c1NC(=O)C(NS(=O)(=O)c1ccc2c(c1)CCC(=O)N2)c1ccccc1 (centres undefined) | -3.5%[46.1 µM] | . | ? | ? | . | -15.8%
CCOC(=O)[C@]12Cc3cc(OC)ccc3[C@H]1N(C)C(=O)c1ccccc12 | . | . | . | . | -1.6% | ?
COC(=O)CCCCCN1C(=O)NC(c2ccccc2)C(C(=O)OCc2ccccc2)=C1C (centres undefined) | -29.1% | -45.4% | ? | -3.3% | -1.4% | 28.2µM*

Source: PubChem (National Center for Advancing Translational Sciences (NCATS))
